The record followed here is ChEMBL document CHEMBL3988442, “University of Dundee, Small-Polar-MMV Screening Library” (2021).

About 13,000 (27%) of roughly 48,000 compounds showed an effect of 50% or more. Some of the results follow.

The test system of this assay is Wolbachia pipientis. The assay can be described thus: Anti-Wolbachia Cell-Based Screen. The format is functional. As to conditions: 5 µM. More on the design: scale not given: in the data most compounds retested in dose-response had high values.
For `CC(C)C(=O)N1CCC2(CC1)[C@@H]1CN(C(=O)N(C)C)C[C@@H]1C(=O)N2C`, the “Percent Effect” value was 11.68%.
The figure for `CO[C@H]1CN(C(=O)c2ccc3c(c2)OCO3)[C@@H]2COC[C@H]12` is -7.485%; for `COCC(=O)N1CCCC2(CCN(c3ccccc3)C2=O)C1` (stereo not given) it is -10.31%; for `O=C(NCCCn1ccnn1)C1CCCN(C2CCCC2)C1` (stereo not given) it is 9.707%.
To `CCCc1cc(CNC(=O)Cc2cc(C)no2)on1` belongs 0.033%; to `COCCCNC(=O)Cc1nc(-c2ccncc2)n[nH]1`, 100.9%; to `COCCNC(=O)NCCc1ccn(-c2ccccc2)n1`, 4.023%.
To `CC(C)N1CCO[C@@H]2CN(C(=O)NCc3ccccc3)CC[C@@H]2C1.O=C(O)C(F)(F)F` belongs 99.72%; to `CC(NC(=O)N1CCC(CO)CC1)c1csc2ccccc12` (stereo not given), -26.26%; to `CC(C)NC(=O)COc1nc(C(C)(C)C)no1`, -1.58%.
As for `CC(=O)N1CCC2(CC1)CC[C@@]1(C(=O)N(C)C)CN(S(C)(=O)=O)C[C@@H]21`, the “Percent Effect” value was -18.69%.
To `CCOc1cccc(CNC(=O)CN2CCC3(CCOC3)C2)c1` (stereo not given) belongs -4.928%.
As for `CNC(=O)c1cnc(/C=C/c2cc(OC)c(OC)c(OC)c2)s1`, the “Percent Effect” value is 2.96%.
To `CCc1ccc(CN2CCCCC2c2n[nH]cc2-c2cc(C)no2)cc1.Cl` (stereo not given) belongs 131.5%; to `Cn1nc(C2CCN(C(=O)c3cnccn3)C2)cc1CCO` (stereo not given), 76.91%; to `O=C(NC[C@]1(O)CN(Cc2ccccc2F)C[C@H]1O)c1ccccn1`, -4.429%.
To `Cc1cc(CC(=O)NCC(O)c2ccc(OC(F)F)cc2)n[nH]1` (stereo not given) belongs -1.889%; to `CNC(=O)c1cc2c(nc1NCC(C)C)CCN(S(=O)(=O)N(C)C)CC2`, -14.23%; to `Cn1cccc1-c1cc(C(=O)NCCCc2csc(N)n2)[nH]n1`, -5.944%.
To `Clc1cccc2c3c([nH]c12)CCN(Cc1cc2n(n1)CCNC2)C3` belongs -8.419%.
With `O=C(O)C(F)(F)F.O=C([C@@H]1CC[C@@H]2[C@@H](CCN2Cc2ccoc2)O1)N1CCCC1`, the “Percent Effect” value came to 8.52%.
The figure for `Cc1ccc(O)c(C(=O)N2CCC(CNC(=O)OC(C)(C)C)C2)c1` (stereo not given) is 18.78%; for `Cc1nc(-c2ccc(CC(=O)N3CCN(C(=O)C4CC4)CC3)cc2)cs1` it is 16.03%.
The figure for `CCc1ccc(NC(=O)C2OC(c3cccs3)=NN2C(C)=O)cc1` (stereo not given) is 3.495%.
To `O=C1NCC(CN2CCc3onc(-c4ccc(C(F)(F)F)cc4)c3C2)O1` (stereo not given) belongs 4.598%.
On to `CS(=O)(=O)NC[C@@H]1OC[C@H]2CN(C(=O)c3ccccc3)CC[C@H]21`, for which the “Percent Effect” value is -5.092%.
The figure for `COc1cnc(N2C[C@@H](CN3CCOCC3)[C@@H](CO)C2)nc1` is -6.772%; for `CCCn1nc2c(cc1=O)CN(Cc1cc(C)no1)CC2` it is 7.336%; for `COCC1c2nnn(C)c2CCN1C(=O)CCc1cccc(OC)c1` (stereo not given) it is 104.7%.
Take `CN(C)c1nc2c(c(=O)[nH]1)CCN(C(=O)c1cccc3nccnc13)C2`: the “Percent Effect” value was 3.463%.
The figure for `CCN(CCOC)C(=O)CCc1scnc1C` is 1.791%.
To `Cn1ccnc1COc1ccc(NC(=O)C2CCCO2)cc1` (stereo not given) belongs -13.75%; to `Cc1nc2c(c(NCc3cnc4c(c3)CCC4)n1)CNC2`, 90.56%.
To `CCc1nc(CNc2nc3c(s2)c(C)nn3C)cs1` belongs -39.2%; to `Cc1nc(NC(=O)NCCCN2CCC(C(N)=O)CC2)sc1C`, 92.76%.
As for `Cc1nc(C2CCCN(C(=O)C(C)(C)n3cc(Cl)cn3)C2)no1` (stereo not given), the “Percent Effect” value is given as -4.996%.
For `CC(C)c1ccc(OCCC(=O)NCCC(=O)N(C)C)cc1`, the “Percent Effect” value was 5.568%.
The figure for `Cc1nn(C)c2nc(N3CCNC(=O)C3C(C)C)sc12` (stereo not given) is -3.724%; for `CCc1nc(NCC(=O)N2CCOCC2)c2c(n1)c(C)nn2CC` it is 7.048%.
To `CCOCC(=O)N1C[C@@H](O)[C@H](N(C)Cc2ccc(OC)cc2)C1` belongs -9.013%; to `CC(=O)N1CC[C@H](c2nc3cc(F)ccc3o2)C1`, 5.323%.
The figure for `CC(C)NC(=O)[C@@H]1CC[C@@H]2[C@@H](CCN2Cc2cn(C)c3ccccc23)O1.O=C(O)C(F)(F)F` is -4.98%; for `COc1ccc(C(C(=O)O)N2CCN(C3CCCC3)CC2)cc1OC` (stereo not given) it is 20.13%; for `CC(C)(O)c1cn(C2CCN(c3ncccc3Cl)CC2)nn1` it is -4.75%.
In the case of `O=C(C1CCC1)N1CC[C@H](O)[C@@H]1Cc1cccnc1.O=C(O)C(F)(F)F`, the “Percent Effect” value turned out to be 95.67%.
To `Fc1cnc(N2CCOC3(CCN(Cc4cccs4)CC3)C2)nc1.O=C(O)C(F)(F)F.O=C(O)C(F)(F)F` belongs 104.4%.
`OC(CNC1CCOCC1)c1cccc(OCc2ccccc2)c1` (stereo not given): the “Percent Effect” value is recorded as 100.2%.
As for `COCc1cc(NCc2ccccc2OC)ncn1`, the “Percent Effect” value is recorded as -8.883%.
The figure for `OCCC1CN(C2CCC2)CCN1C1CCCC1` (stereo not given) is 7.142%; for `CC(C(=O)N1CCN(c2ccccc2Cl)CC1)n1cncn1` (stereo not given) it is 9.073%; for `Cc1ccnc(C2CN(Cc3cnn(-c4ccccc4C(=O)O)c3)C2)n1` it is 148.5%.
Turning to `c1cncc(COCC2CN(Cc3ccco3)Cc3nccn3C2)c1` (stereo not given), the “Percent Effect” value was 6.885%.
The figure for `CC1CCCN(C(=O)CCNS(=O)(=O)c2cccnc2)C1` (stereo not given) is 5.119%; for `CCC1=NOC(CNCc2cnc(-c3ccccc3C)s2)C1` (stereo not given) it is -1.087%; for `CCc1ncc(C(=O)NCCN2CCNC2=O)cn1` it is 99.04%.
The figure for `CCOCCCn1c(NC(=O)c2ccnc(C)n2)nc2ccccc21` is 73.67%.
The figure for `CC(C)c1ncncc1C(=O)NCCN1CCCS1(=O)=O` is -1.199%.
As for `CCCN1CCC(NC(=O)c2csc(C)c2C)CC1`, the “Percent Effect” value turned out to be 2.027%.
To `CC(C)=CCS(=O)(=O)Cc1nc(C(C)C)no1` belongs -0.5421%; to `Cc1ccsc1C(=O)N1CC(C(=O)NCC2CC2)C2(CCOCC2)C1` (stereo not given), 12.17%.
As to `CS(=O)(=O)N1CC[C@H]2O[C@H](C(=O)NCCc3ccccn3)CC[C@H]21.O=C(O)C(F)(F)F`, the “Percent Effect” value was 2.249%.
The figure for `CN(C(=O)CC1=CCCCC1)C1CCCN(C2Cc3ccccc3C2)C1` (stereo not given) is -26.45%; for `CCN(CC)CC1CCN(Cc2ccn(C)c(=O)c2)CC1` it is 118.1%; for `CN(Cc1ccccc1)C1(C(=O)O)Cc2ccccc2C1` it is 1.396%.
To `Cc1nc(O)cc(C2CCCN(C(=O)c3cccc(N(C)C)c3)C2)n1` (stereo not given) belongs 2.27%; to `Cc1ccc(C(=O)Nc2ccc(S(=O)(=O)/N=C3\CCCN3C)cc2)s1`, 80.8%; to `CCN1CCCN(C(=O)c2cnc(OC(C)C)c(Cl)c2)CC1`, 20.31%.
To `O=C(NCc1cccnc1)N1CCc2ncnc(C3CC3)c2CC1.O=C(O)C(F)(F)F` belongs -6.522%; to `COCC(=O)Nc1cnc(N2CCCC2)nc1`, -4.633%.
As to `O=C(O)C(F)(F)F.O=C(O)C(F)(F)F.c1cncc(COCc2nnc3n2CCN(Cc2ccco2)C3)c1`, the “Percent Effect” value was -13.62%.
To `CNC(=O)Cc1nc(CNc2ccc(SC)c(F)c2)cs1` belongs 0.08952%; to `COCc1nc2cc3c(cc2c(=O)o1)OCCCO3`, -7.292%.
The figure for `CC(C)Oc1cccc(F)c1C(C(=O)O)N(C)Cc1ccon1` (stereo not given) is -4.815%; for `CS(=O)(=O)NCC1CCCN(Cc2ccc(F)c3cccnc23)C1` (stereo not given) it is -1.722%.
To `CN(CCc1ccccc1)c1cnn(C)c(=O)c1Br` belongs 67.25%.
For `N#Cc1ccc(CN2CCN(C(=O)c3cc(C4CC4)[nH]n3)CC2)cc1`, the “Percent Effect” value is -3.632%.
The figure for `CCc1nc(C)c(CN2CCOC(CCCC(C)C)C2)[nH]1` (stereo not given) is -5.664%.
To `N#Cc1ccsc1NC(=O)CCN1CCn2c(nnc2C2CC2)C1` belongs 113.3%; to `CN(CCn1nc2ccccn2c1=O)CC(=O)N(C)C1CCCCC1`, 82.2%; to `CNC(=O)CN(C)c1cncc(OCC(C)C)n1`, -2.547%.
The figure for `NC(=O)CN1CCC(C(=O)NCc2ccc3c(c2)OCCCO3)CC1` is -4.067%; for `CC(C)NC(=O)N1C[C@H](OCc2cccnc2)[C@H]2COC[C@H]21.O=C(O)C(F)(F)F` it is 112.7%.
For `CNC(=O)c1cccc(CN2CCN(C3=NCC(C)(C)S3)CC2)c1`, the “Percent Effect” value is recorded as 103.7%.
The figure for `CC(C)(NCc1cccc(O)c1)c1ccc2c(c1)OCO2` is 4.523%; for `c1ccc(Cn2cccn2)c(CN2CCC3(CCCNC3)C2)c1` (stereo not given) it is -20.95%.
To `CC(c1ncc(C(C)(C)C)o1)N1CCN(Cc2ccco2)CC1` (stereo not given) belongs 19.54%; to `COc1cnc(N2CCC(c3ncc[nH]3)CC2)nc1`, 16.53%; to `CN(C)C[C@@H]1CN(Cc2ccccc2C#N)C[C@@H]1CO`, 8.186%.
For the compound `Cc1ccc(CNC(=O)NCC(=O)NC(C)(C)C)c(N2CCCC2)c1`, the “Percent Effect” value is 2.082%.
The figure for `O=C(NC1CC2(CCN(CCO)CC2)c2ccccc21)c1ccsc1.O=C(O)C(F)(F)F` (stereo not given) is -2.437%; for `COc1cccc(C(=O)NC(C)CCN2CCOCC2)c1F` (stereo not given) it is 4.529%; for `O=C(c1ccc(-n2cccn2)nc1)N1CCCC(c2cnccn2)C1` (stereo not given) it is 143.5%.
To `O=C(Nc1ccccc1-c1cccs1)N1CCOCC1` belongs -11.7%; to `Cc1cnc(C(=O)N2CCOCC2C)cn1` (stereo not given), 99.05%; to `O=C(CC1CC1)N[C@@H]1CN(C(=O)c2ccoc2)C[C@@H]2CCCO[C@@H]21`, 95.5%.
To `CCCS(=O)(=O)CC(=O)NC(C)c1cccc(-n2cccn2)c1` (stereo not given) belongs -8.263%; to `CC(C)Cc1nc(CS(=O)(=O)c2ccccc2)no1`, -7.933%; to `COc1c(CNCc2cccnc2OC2CCCC2)c(C)nn1C`, 10.48%.
In the case of `Cc1nc(CN2CCCC(Cn3cncn3)C2)no1` (stereo not given), the “Percent Effect” value is given as 79.74%.
The figure for `Cc1nc(C2CCCN2CC(=O)NCCOc2ccccc2)no1` (stereo not given) is 3.183%.
